Reference: PubChem BioAssay (NCATS)
Inconclusive results are not listed. Activity calls are given as the source filed them. Unless noted, calls follow the shape of the dose curve; as a rule, active = well fitted curve in the direction sought with a large enough effect; inconclusive = small, poorly fitted or top-dose-only effect, or another doubt; inactive = no such curve, though single readings can be large; an effect the other way counts as inactive or inconclusive.

Tests used:
[1] = target: Mitogen-activated protein kinase 10 (Mus musculus) (UniProt Q61831); assay: JNK3 AlphaScreen Assay (AID 530; active = well fitted curve in either direction with a large enough effect, not every such curve was filed as active;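 also: kinase came from lysate of stimulated human HepG2 cells; signal reports phosphorylation of biotinylated GST-cJun 1-79 at Ser73 with 10 µM ATP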)
In short: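 Kinase buffer: 20 mM Tris-HCl pH 7.6, 10 mM MgCl2, 1 mM DTT, 0.1 mM Na3VO4, 0.01% Tween-20; ATP 10 uM. Substrate biotin-GST-cJun(1-79), enzyme from activated HepG2 lysates. Detection by Ser73 phospho-antibody AlphaScreen.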

[2] = S16 Schwann cell viability assay (CellTiter-Glo assay) (AID 624031);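 also: cellular ATP luminescence as a viability measure; nearly all actives have a fitted effect of over 70% in size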
In short: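 Luminescent ATP read-out (CellTiter-Glo) after 24 h compound exposure of native S16 rat Schwann cells at 37 °C. Signals were normalized between cell-free wells and DMSO-treated cells, set as 0% activity.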

[3] = S16 Schwann cell PMP22 intronic element firefly luciferase assay (AID 624032); also: nearly all actives have a fitted effect of over 30% in size; also: potency is read from the fitted curve at half-maximal effect
In short: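 Luciferase reporter of PMP22 intronic-element expression in stably transfected S16 rat Schwann cells, read by ONE-Glo luminescence after 24 h compound exposure at 37 C. Activity scaled between DMSO (0%) and positive-control PTC124; concentration-effect curves quality-classified.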

CP194 = assay: qHTS profiling for inhibitors of Plasmodium falciparum proliferation (AID 504749); also: nearly all actives have a fitted effect of over 60% in size; also: potency is read from the fitted curve at half-maximal effect; settings: P. falciparum in erythrocytes, SYBR Green DNA, 72 h; series mostly up to 12.8 µM
In short: (§1)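 In a 72 h erythrocytic culture (37 C, humidified, 5% CO2) at 2.5% hematocrit and 0.3% starting parasitemia, compounds were tested; SYBR Green I in detergent lysis buffer stained parasite DNA overnight.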

CP201 = assay: as above; settings: P. falciparum in erythrocytes, SYBR Green DNA, 72 h; series mostly up to 12.8 µM
In short: as §1

CP203 = assay: as above; settings: P. falciparum in erythrocytes, SYBR Green DNA, 72 h; series mostly up to 12.8 µM
In short: as §1

CP211 = assay: as above; settings: P. falciparum in erythrocytes, SYBR Green DNA, 72 h; series mostly up to 12.8 µM
In short: as §1

CP256 = assay: as above; settings: P. falciparum in erythrocytes, SYBR Green DNA, 72 h; series mostly up to 12.8 µM
In short: as §1

CP266 = assay: as above; settings: P. falciparum in erythrocytes, SYBR Green DNA, 72 h; series mostly up to 12.8 µM
In short: as §1

CP268 = assay: as above; settings: P. falciparum in erythrocytes, SYBR Green DNA, 72 h; series mostly up to 12.8 µM
In short: as §1

CP291 = assay: as above; settings: P. falciparum in erythrocytes, SYBR Green DNA, 72 h; series mostly up to 12.8 µM
In short: as §1

CP297 = assay: as above; settings: P. falciparum in erythrocytes, SYBR Green DNA, 72 h; series mostly up to 12.8 µM
In short: as §1

CP325 = assay: as above; settings: P. falciparum in erythrocytes, SYBR Green DNA, 72 h; series mostly up to 12.8 µM
In short: as §1

CP335 = assay: as above; settings: P. falciparum in erythrocytes, SYBR Green DNA, 72 h; series mostly up to 12.8 µM
In short: as §1

DIV30 = assay: as above; settings: P. falciparum in erythrocytes, SYBR Green DNA, 72 h; series mostly up to 12.8 µM
In short: as §1

P93_24 = assay: as above; settings: P. falciparum in erythrocytes, SYBR Green DNA, 72 h; series mostly up to 12.8 µM
In short: as §1

P94_40 = assay: as above; settings: P. falciparum in erythrocytes, SYBR Green DNA, 72 h; series mostly up to 12.8 µM
In short: as §1

TAB109 = assay: as above; settings: P. falciparum in erythrocytes, SYBR Green DNA, 72 h; series mostly up to 12.8 µM
In short: as §1

Dd2 = assay: as above; settings: P. falciparum in erythrocytes, SYBR Green DNA, 72 h; series mostly up to 12.8 µM
In short: as §1

PC26 = assay: as above; settings: P. falciparum in erythrocytes, SYBR Green DNA, 72 h; series mostly up to 12.8 µM
In short: as §1

Measured: Potency

CCN(CC)CCOC(=O)[C@@H](Cc1cccc2ccccc12)C[C@@H]1CCCO1
not listed: Dd2 | PC26
inactive: all other assays above

c1ccc2c(c1)CCC[C@@H]2C1=NCCN1
inactive: all assays above

COc1ccccc1OC[C@H](O)CO
inactive: all assays above

C1CCN2C[C@@H]3C[C@@H](CN4CCCC[C@H]34)[C@H]2C1
inactive: all assays above

C[C@@H](CN1c2ccccc2Sc2ccccc21)N(C)C
inactive: [1]

CC(C)(C)NC(=O)[C@@H]1C[C@H]2CCCC[C@@H]2CN1C[C@H](O)[C@H](Cc1ccccc1)NC(=O)[C@@H](CC(N)=O)NC(=O)c1ccc2ccccc2n1
inactive: [1]

CN1[C@H](CC(=O)c2ccccc2)CCC[C@H]1C[C@@H](O)c1ccccc1
inactive: [1]

COc1ccc2c(c1)N(C[C@@H](C)CN(C)C)c1ccccc1S2
not listed: [2] | [3] | CP266 | DIV30 | PC26
inactive: all other assays above

CC(=O)/C(C)=N\O
inactive: [1]

CC(=O)O[C@H]1C[C@@]2(C)[C@H](C[C@@H](O)[C@H]3[C@@]4(C)CC[C@@H](O)[C@@H](C)[C@H]4CC[C@@]32C)C1=C(CCC=C(C)C)C(=O)O
inactive: all assays above

CC/C=C\C[C@H]1C(=O)CC[C@@H]1CC(=O)O
inactive: [1]

CN1CCO[C@H](c2ccccc2)c2ccccc2C1
inactive: [1] | [2] | [3] | CP201 | CP211 | CP266 | CP291 | CP297 | PC26

C/C(=C\CNc1ncnc2nc[nH]c12)CO
inactive: [1]

COC(=O)[C@@H]1[C@@H]2C[C@H]3c4[nH]c5cc(OC)ccc5c4CCN3C[C@@H]2C[C@H](OC(=O)/C=C\c2cc(OC)c(OC)c(OC)c2)[C@H]1OC
inactive: [2] | CP201 | CP266
active: DIV30 5.1 µM | P93_24 3.16 µM | PC26 6.42 µM

C[C@@]12CCC(=O)C[C@@H]1CC(=O)[C@H]1[C@H]3CCC[C@]3(C)C(=O)C[C@@H]12 (tested in a mixture with another compound)
inactive: [1]

NCCC(=O)N[C@@H](Cc1cnc[nH]1)C(=O)O
inactive: [1]

CCN1CCC[C@@H](OC(=O)C(c2ccccc2)c2ccccc2)C1
inactive: [1] | [2] | CP201 | CP211 | CP266 | CP268 | CP297

CC1(C)S[C@@H]2[C@H](NC(=O)COc3ccccc3)C(=O)N2[C@H]1C(=O)O (tested in a mixture with another compound)
inactive: [1]

CC1=C(C(=O)O)N2C(=O)[C@@H](NC(=O)[C@@H](N)c3ccc(O)cc3)[C@@H]2SC1
not listed: CP211
inactive: all other assays above

COc1ccc(-c2cc(=O)c3c(O)cc(O)cc3o2)cc1
inactive: [1]

CCCCC[C@H](O)/C=C\[C@@H]1[C@H](O)CC(=O)[C@@H]1CCCCCCC(=O)O
not listed: CP194 | CP268 | P93_24
inactive: all other assays above

CC1(C)[C@@H](OC(=O)CCC(=O)O)CC[C@@]2(C)[C@H]1CC[C@@]1(C)[C@H]2C(=O)C=C2[C@H]3C[C@](C)(C(=O)O)CC[C@]3(C)CC[C@@]21C
inactive: all assays above

Cc1cn([C@@H]2C[C@H](N=[N+]=N)[C@H](CO)O2)c(=O)[nH]c1=O
inactive: [1]

CCCCC[C@H](O)/C=C\[C@H]1[C@H](C/C=C\CCCC(=O)O)[C@@H](O)C[C@H]1O (tested in a mixture with another compound)
inactive: all assays above

Nc1ncn([C@H]2O[C@@H](CO)[C@@H](O)[C@@H]2O)c(=O)n1
inactive: [1]

COC(=O)C1=C(C)NC(C)=C(C(=O)OCCN(C)Cc2ccccc2)[C@H]1c1cccc([N+](=O)[O-])c1
inactive: [1]

CC1(C)S[C@@H]2[C@H](NC(=O)[C@@H](N)c3ccccc3)C(=O)N2[C@H]1C(=O)O[C@H]1OC(=O)c2ccccc21
not listed: [1]
inactive: all other assays above

CC1CCC(C(C)C)C(=O)C1 (stereo unspecified)
not listed: [1]
inactive: all other assays above

C/C1=C2N=C(/C=C3N=C(/C(C)=C4\[N-]C(C)(C5N=C1C(C)(CCC(=O)NCC(C)OP(=O)([O-])O[C@H]1C(O)C(n6cnc7cc(C)c(C)cc76)O[C@@H]1CO)C5CC(N)=O)C(C)(CC(N)=O)C4CCC(N)=O)C(C)(CC(N)=O)C\3CCC(N)=O)C(C)(C)C/2CCC(N)=O.[CH2-]C1OC(n2cnc3c(N)ncnc32)C(O)C1O.[Co] (stereo partly specified)
active: [3] 14.4 µM
not listed: [1] | CP211
inactive: all other assays above

COc1ccc2cc1Oc1ccc(cc1)CC1c3c(cc4c(c3Oc3cc5c(cc3OC)CCN(C)C5C2)OCO4)CCN1C (stereo unspecified)
inactive: [3]
active: CP194 13.5 µM | CP203 12 µM | CP211 12 µM | CP256 10 µM | CP268 13.5 µM | CP291 12 µM | CP297 10.7 µM | CP325 12 µM | CP335 6.01 µM | Dd2 2.24 µM | P93_24 6.31 µM | P94_40 8.91 µM | PC26 12 µM | TAB109 7.08 µM

O=C1OC(CO)C(O)C(O)C1O (stereo unspecified)
not listed: [1] | P93_24
inactive: all other assays above

NC(C(=O)O)[C@@H]1CC(Cl)=NO1 (stereo partly specified)
active: CP194 3.38 µM | CP201 3.01 µM | CP203 3.38 µM | CP211 2.69 µM | CP256 2.82 µM | CP266 3.79 µM | CP268 1.51 µM | CP291 2.13 µM | CP297 3.38 µM | CP325 2.69 µM | CP335 1.2 µM | DIV30 3.38 µM | Dd2 0.708 µM | P93_24 1 µM | P94_40 1.12 µM | PC26 1.9 µM | TAB109 1 µM

CC(C)C1CCC(C(=O)NC(Cc2ccccc2)C(=O)O)CC1 (stereo unspecified)
not listed: [1] | CP266 | P94_40
inactive: all other assays above

NCC1CCC(N)C(O[C@@H]2C(O)[C@H](O[C@H]3OC(CO)C(O)C(N)C3O)[C@@H](N)C[C@H]2N)O1 (stereo partly specified)
not listed: [1]
inactive: all other assays above
